In PubChem BioAssay AID568 (Sanford-Burnham Center for Chemical Genomics, 2006):
Out of some 83,000 compounds screened, fewer than 10 were called active. No rule for the calls is given here. Not all results are given here. Results with a measured potency or affinity are listed apart.

Each compound was assayed against Heat shock cognate 71 kDa protein (Homo sapiens) (UniProt P11142) (assay: Hsc70 inhibitors, probe displacement, primary screen, biochemical, fluorescence polarization (AID 568)). Conditions: mP, at 20 µM, hits give high values.
Heat shock cognate 71 kDa protein (Homo sapiens), sequence (P11142 whole entry, looked up): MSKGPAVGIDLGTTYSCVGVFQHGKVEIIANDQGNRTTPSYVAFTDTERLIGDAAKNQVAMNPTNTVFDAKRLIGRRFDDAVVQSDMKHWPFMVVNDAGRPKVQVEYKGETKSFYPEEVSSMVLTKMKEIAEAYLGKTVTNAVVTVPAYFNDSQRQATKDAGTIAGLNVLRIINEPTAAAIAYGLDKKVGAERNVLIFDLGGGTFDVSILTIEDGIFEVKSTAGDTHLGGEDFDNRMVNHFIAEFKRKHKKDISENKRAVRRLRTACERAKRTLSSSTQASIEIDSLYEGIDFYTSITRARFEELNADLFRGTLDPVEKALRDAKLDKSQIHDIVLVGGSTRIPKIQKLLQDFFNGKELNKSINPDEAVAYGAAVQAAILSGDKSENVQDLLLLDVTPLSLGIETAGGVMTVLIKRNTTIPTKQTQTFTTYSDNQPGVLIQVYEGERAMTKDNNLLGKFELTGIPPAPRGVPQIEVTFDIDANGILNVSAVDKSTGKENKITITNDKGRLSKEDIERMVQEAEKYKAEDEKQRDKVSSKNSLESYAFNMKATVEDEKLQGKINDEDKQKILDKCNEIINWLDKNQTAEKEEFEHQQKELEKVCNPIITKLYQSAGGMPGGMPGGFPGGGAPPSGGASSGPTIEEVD
Heat shock cognate 71 kDa protein (Homo sapiens), sequence (P11142 whole entry, looked up): as above

displacement, inactive:
O=C(Nc1cccc(Cl)c1N1CCCC1)c1cc2ccccc2o1 -2.4%, CCOC(=O)C1=NN(c2ccccc2)C2(S1)SC(C(C)=O)=C(C)N2c1ccccc1 (configuration not stated) 3.4%, Cc1noc(C)c1CSc1nnc2cc(C)c3ccccc3n12 -6.7%, Cc1ccc(C(=O)NCc2occc2C(=O)O)o1 2.4%, CCn1c2ccccc2c2nnc(SCC(=O)Nc3ncccn3)nc21 5.9%, COc1ccc(S(=O)(=O)NCC(=O)N(CC(=O)NCC2CCCO2)c2c(C)cccc2C)cc1 (configuration not stated) -3.5%, O=C(Nc1ccncc1)c1cc(F)cc(F)c1 3.6%, c1ccc2sc(N3CCN(Cc4nnnn4CC4CCCO4)CC3)nc2c1 (configuration not stated) 1.7%, Cn1c(SCc2ccc(F)cc2)nnc1-c1cccs1 -5%, CCOc1ccc(C(C#N)N2CCOCC2)cc1OC (configuration not stated) -4.5%, CCCCN(C(=O)c1cc(OC)c(OC)c(OC)c1)C1=CC2CCC(C1)N2C (configuration not stated) -2.2%, Cc1nn(-c2ccccn2)c2nc(-c3cccs3)cc(C(=O)N3CCOCC3)c12 0.1%, Cn1c(SCC(=O)NCc2ccc3c(c2)OCO3)nnc1-c1cccs1 -4.3%, COc1ccc(-c2nc(C)c(C(C)=O)n2O)cc1 3.1%, COC(=O)c1ccc(OCC(=O)c2ccccc2OC)cc1 2.4%, CCOC(=O)c1ccc2nc(NC(=O)c3cccs3)sc2c1 -11.3%, O=C(c1cccc(S(=O)(=O)N2CCCCC2)c1)N1CCN(S(=O)(=O)c2ccc(F)cc2)CC1 7.4%, N#Cc1ccccc1NC(=O)CSc1nnc(-c2ccccc2O)n1-c1ccccc1 -3.5%, CCN(CC)S(=O)(=O)c1cccc(C(=O)Nc2cccnc2)c1 4.9%, CCOC(=O)c1cccc(N2C(=O)C3C(C(=O)NC4CC4)C4(C)C=CC3(O4)C2C(=O)NC(C)(C)C)c1 (configuration not stated) 0.8%, COc1ccc(NC(=O)CSc2nc3ccccc3c(=O)n2CCNC(C)=O)cc1 1%, CC(C)c1ccc(-c2nnn(Cc3nc4ccccc4s3)n2)cc1 7.9%, CC1=C(C(=O)N2CCOCC2)C(c2cccs2)NC(=O)N1 (configuration not stated) 1.5%, Cc1c(NC2=NC(C)(C)Cc3ccccc32)c(=O)n(-c2ccccc2)n1C -0.6%, CCc1ccccc1NC(=O)N[C@@H](C)C(=O)O 4.3%, CCCCNC(=S)NNC(=O)c1ccco1 4%, CC1=C(C(=O)OC(C)C)C(c2c[nH]c3ccccc23)n2ncnc2N1 (configuration not stated) 4.3%, CNS(=O)(=O)c1cccc2cccnc12 5.1%, Cc1ccc(C)c(-n2c(SCC(=O)NCC3CCCO3)nnc2-c2ccoc2C)c1 (configuration not stated) -2.3%, O=C1C2C3C=CC(C3)C2C(=O)N1c1ccc2ccccc2n1 (configuration not stated) 6.3%, CCOC(=O)c1c(NC(=O)CSc2nnc(-c3cccnc3)o2)sc2c1CCC2 -5%, Cn1c(CNC(=O)c2cccs2)nnc1SCC(=O)Nc1ccc(Cl)cc1 1.1%, COc1ccc(Br)cc1CNC(=O)CCc1nc(-c2ccccc2F)no1 0%, COC(=O)c1[nH]nc2c1C(=O)N(C1CCCCC1)C2=O 2.9%, CCCC1CCC(C2=N/C(=C\c3ccc(OC)c(OC)c3)C(=O)O2)CC1 (configuration not stated) -5%, Cn1c(CCN2CCN(c3ccccc3)CC2)nc2cc(NC(=O)c3ccco3)ccc21 0.4%, O=C(COC(=O)c1cccnc1)c1ccc(Cl)c(Cl)c1 -1.2%, CCn1c(COc2ccccc2C)nnc1SCC(=O)CC(=O)Nc1ccccc1 2.2%, CN(Cc1ccccc1)C(=O)c1ccc2c(c1)OCCO2 0.2%, Cn1cc(S(=O)(=O)CC(=O)Nc2ccc3c(c2)OCCO3)c2ccccc21 7.1%, NC(=O)c1ccccc1N/C=C/C(=O)c1ccco1 5.3%, CCN1CCN(CCCNC(=O)C2CCCN(c3nnc(-n4cccc4)s3)C2)CC1 (configuration not stated) 7%, Cc1ccc2oc(=O)c3cnn(CC(=O)NCCN4CCOCC4)c3c2c1 2.8%, Cc1c(C(=O)O)oc2ccc(S(=O)(=O)NCc3ccccc3)cc12 -0.1%, COc1ccc(C(c2nnnn2Cc2cccs2)N2CCN(c3ccccc3F)CC2)cc1 (configuration not stated) -2.2%, CC(=O)NCCn1c(SCC(=O)NCCC2=CCCCC2)nc2ccccc2c1=O -4.3%, Cc1cc(C)cc(N(C(=O)c2ccc3c(c2)OCO3)C2C=CS(=O)(=O)C2)c1 (configuration not stated) -3.3%, CCN(CC)S(=O)(=O)c1ccc(-c2nnc(SCc3nnc(-c4ccc(C)cc4)o3)n2CC)cc1 -2.9%, CC(C)(C)C(=O)CNS(=O)(=O)c1ccc(S(=O)(=O)NC2CCCC2)cc1 2.7%, Cc1ccc(OC(C)C)c(CN(CCO)CCO)c1 -3.1%, COc1ccc(S(=O)(=O)N2CCSC2c2ccc(N)cc2)cc1 (configuration not stated) 2.5%, CSc1nn(CCc2ccncc2)c(=S)s1 -0.7%, COc1cc(NC(=O)c2cc(C)on2)cc(OC)c1OC 8%, N#C/C(=C\Nc1ccc2c(c1)OCCO2)c1nc2ccccc2[nH]1 -23.3%, CC(C)c1[nH]nc2c1C(Cc1ccccc1)C(C#N)=C(N)O2 (configuration not stated) 5.2%, COc1ccccc1N1CCN(C(=O)c2c(-c3ccccc3Cl)noc2C)CC1 -6.4%, CC(=O)Nc1ccc(S(=O)(=O)Nc2cccc(N(C)S(C)(=O)=O)c2)cc1 -0.7%, CCOc1ccc(S(=O)(=O)Nc2ccccc2SC)cc1 -1.7%, NC(=O)c1ccsc1NC(=O)COc1ccccc1 9.1%, COC(=O)c1c(NS(C)(=O)=O)sc2c1CCCC2 3.6%, COc1ccc(NC(=O)CCn2nc(C)cc2C)cc1 -4.3%, O=C(CSc1nnc(Cn2c(=O)sc3ccccc32)n1CCc1ccccc1)N1CCCC1 1.9%
